This is an account of results in the supplement of paper PMC10412459.

Counter-ions that a name gives are not always drawn.

This test relates to K562 SF3B1 K700E vs K562 SF3B1 WT. Description: surviving fraction ratio K562 SF3B1 K700E / K562 SF3B1 WT (each relative to DMSO); higher = less selective killing of SF3B1 K700E cells. To be noted: 5 days. An outline of the steps: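 In 384-well plates holding 250 cells per well, isogenic K562 cells bearing an engineered mutant allele and matched wild-type cells received compounds from an in-house 80-compound library 24 h after seeding. Doses were 0.5, 1, 5, 10, 50, 100, 500 and 1,000 nM, with 5 d of continuous culture. Surviving fractions were taken from CellTiter-Glo readings and normalised to DMSO. The value reported is the mutant-over-wild-type ratio of these fractions.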

`CCCS(=O)(=O)Nc1ccc(F)c(C(=O)c2c[nH]c3ncc(Cl)cc23)c1F`: the “surviving fraction ratio K562 SF3B1 K700E / K562 SF3B1 WT” value was 1.33 (0.5nM); 1.07 (1nM); 1.13 (5nM); 0.874 (10nM); 1.13 (50nM); 0.998 (100nM). Further, the “surviving fraction ratio K562 SF3B1 K700E / K562 SF3B1 WT” value by setting is: (500nM) 1.1; (1000nM) 1.06.
Consider `O=C(NOCC1CC1)c1ccc(F)c(F)c1Nc1ccc(I)cc1Cl`, for which the “surviving fraction ratio K562 SF3B1 K700E / K562 SF3B1 WT” value turned out to be 1.29 (0.5nM); 0.978 (1nM); 1.08 (5nM); 0.818 (10nM); 1.3 (50nM); 0.822 (100nM). Further, the “surviving fraction ratio K562 SF3B1 K700E / K562 SF3B1 WT” value reads like this: (500nM) 0.921; (1000nM) 0.944.
Take `CC[C@@H]1C(=O)N(C)c2cnc(Nc3ccc(C(=O)NC4CCN(C)CC4)cc3OC)nc2N1C1CCCC1`: the “surviving fraction ratio K562 SF3B1 K700E / K562 SF3B1 WT” value is 0.867 (0.5nM); 0.956 (1nM); 0.455 (5nM); 2.45 (10nM); 2.89 (50nM); 2.99 (100nM). Further, the “surviving fraction ratio K562 SF3B1 K700E / K562 SF3B1 WT” value was found to be 2.76 (500nM) and 2.22 (1000nM).
With `CCCCCCCCCCCCCCCC(=O)Nc1ccn([C@@H]2O[C@H](CO)[C@@H](O)[C@@H]2C#N)c(=O)n1` [Sapacitabine], the “surviving fraction ratio K562 SF3B1 K700E / K562 SF3B1 WT” value runs as follows: (0.5nM) 0.952; (5nM) 0.99; (50nM) 0.729; (500nM) 1.27.
With `CCc1cc(Nc2nccc(-c3c(-c4ccc(OC)c(C(=O)Nc5c(F)cccc5F)c4)nc4ccccn34)n2)c(OC)cc1N1CCC(N2CCN(S(C)(=O)=O)CC2)CC1`, the “surviving fraction ratio K562 SF3B1 K700E / K562 SF3B1 WT” value runs as follows: (0.5nM) 0.969; (1nM) 0.921; (5nM) 0.92; (10nM) 0.907; (50nM) 0.817; (100nM) 0.805. The “surviving fraction ratio K562 SF3B1 K700E / K562 SF3B1 WT” value was found to be 0.824 (500nM) and 0.842 (1000nM).
As for `O=C1NC(=NCc2cccs2)S/C1=C\c1ccc2ncccc2c1`, the “surviving fraction ratio K562 SF3B1 K700E / K562 SF3B1 WT” value was found to be 0.909 (0.2nM); 0.855 (0.4nM); 0.878 (2nM); 0.842 (4nM); 1.02 (20nM); 0.921 (40nM). Moreover, the “surviving fraction ratio K562 SF3B1 K700E / K562 SF3B1 WT” value was found to be 0.844 (200nM) and 0.909 (400nM).
As for `C[C@@H]1CN(CC(=O)Nc2ccc3c(c2)Cc2cccc(-c4cc(=O)cc(N5CCOCC5)o4)c2S3)C[C@H](C)O1`, the “surviving fraction ratio K562 SF3B1 K700E / K562 SF3B1 WT” value was determined as 0.976 (0.5nM); 1.04 (1nM); 0.887 (5nM); 0.896 (10nM); 1.08 (50nM); 0.96 (100nM). Besides, the “surviving fraction ratio K562 SF3B1 K700E / K562 SF3B1 WT” value by setting is: (500nM) 0.878; (1000nM) 0.865.
`COc1cccc2c1C(=O)c1c(O)c3c(c(O)c1C2=O)C[C@@](O)(C(=O)CO)C[C@@H]3O[C@H]1C[C@H](N)[C@H](O)[C@H](C)O1` [doxorubicin.HCl]: the “surviving fraction ratio K562 SF3B1 K700E / K562 SF3B1 WT” value came out at 0.974 (0.5nM); 1.04 (1nM); 0.718 (5nM); 1.07 (10nM); 1.11 (50nM); 0.446 (100nM). Also, the “surviving fraction ratio K562 SF3B1 K700E / K562 SF3B1 WT” value is 1.24 (500nM) and 2.24 (1000nM).
For `CC1(C)CC(=O)c2c(C(F)(F)F)nn(-c3ccc(C(N)=O)c(N[C@H]4CC[C@H](OC(=O)CN)CC4)c3)c2C1`, the “surviving fraction ratio K562 SF3B1 K700E / K562 SF3B1 WT” value is, setting by setting: (0.5nM) 0.983; (1nM) 0.972; (5nM) 0.763; (10nM) 0.719; (50nM) 1.18; (100nM) 2.16. The “surviving fraction ratio K562 SF3B1 K700E / K562 SF3B1 WT” value by setting is: (500nM) 1.09; (1000nM) 1.16.
Take `Cc1nc(Nc2n[nH]c3c2CN(C(=O)N[C@H](CN(C)C)c2ccccc2)C3(C)C)c2sccc2n1`: the “surviving fraction ratio K562 SF3B1 K700E / K562 SF3B1 WT” value runs as follows: (0.5nM) 0.912; (1nM) 0.858; (5nM) 1.09; (10nM) 1.34; (50nM) 1.76; (100nM) 1.69. Also, the “surviving fraction ratio K562 SF3B1 K700E / K562 SF3B1 WT” value is, setting by setting: (500nM) 1.98; (1000nM) 1.69.
As for `C[C@H](CN(C)C)Oc1nc(Nc2cc3cccc(Cl)c3cn2)cnc1C#N`, the “surviving fraction ratio K562 SF3B1 K700E / K562 SF3B1 WT” value stood at 0.863 (0.5nM); 0.781 (1nM); 0.786 (5nM); 0.781 (10nM); 0.826 (50nM); 0.784 (100nM). For the same molecule, the “surviving fraction ratio K562 SF3B1 K700E / K562 SF3B1 WT” value runs as follows: (500nM) 0.497; (1000nM) 0.442.
For `CC(=O)c1c(C)c2cnc(Nc3ccc(N4CCNCC4)cn3)nc2n(C2CCCC2)c1=O`, the “surviving fraction ratio K562 SF3B1 K700E / K562 SF3B1 WT” value was 0.861 (0.5nM); 0.89 (1nM); 0.743 (5nM); 0.796 (10nM); 0.826 (50nM); 0.882 (100nM). Further, the “surviving fraction ratio K562 SF3B1 K700E / K562 SF3B1 WT” value (500nM) stood at 0.849 and the “surviving fraction ratio K562 SF3B1 K700E / K562 SF3B1 WT” value (1000nM) is 0.864.
Regarding `Oc1ccc(/C=C/c2cc(O)cc(O)c2)cc1` [resveratrol], the “surviving fraction ratio K562 SF3B1 K700E / K562 SF3B1 WT” value by setting is: (0.5nM) 0.896; (1nM) 0.898; (5nM) 0.856; (10nM) 0.905; (50nM) 1; (100nM) 1.24. For the same molecule, the “surviving fraction ratio K562 SF3B1 K700E / K562 SF3B1 WT” value was 0.916 (500nM) and 1.28 (1000nM).
